Compound activity as filed in PubChem.
Rows were chosen to be rich in hits. Some 4.6% of all compounds tested hit in one or more screens of this group.
D1 agonist: human D1 receptor agonism. activation, % at 2 µM. AID 504660. HEK293 T-REx D1 cells, calcium flux, agonist mode. actives 1% (n = 360,000). P21728; also: 0% is about no effect
Target sequence (P21728 whole entry, looked up): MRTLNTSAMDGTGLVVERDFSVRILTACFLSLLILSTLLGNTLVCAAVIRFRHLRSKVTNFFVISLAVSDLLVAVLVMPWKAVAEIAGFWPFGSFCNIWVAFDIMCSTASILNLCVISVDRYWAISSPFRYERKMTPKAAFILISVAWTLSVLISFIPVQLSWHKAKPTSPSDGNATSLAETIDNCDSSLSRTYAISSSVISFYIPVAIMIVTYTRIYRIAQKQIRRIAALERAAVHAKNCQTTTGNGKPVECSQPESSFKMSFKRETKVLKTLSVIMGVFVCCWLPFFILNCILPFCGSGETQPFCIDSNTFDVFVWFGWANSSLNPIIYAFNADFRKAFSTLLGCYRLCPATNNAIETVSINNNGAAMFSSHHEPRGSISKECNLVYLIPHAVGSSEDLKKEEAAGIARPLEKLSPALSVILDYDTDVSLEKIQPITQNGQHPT
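Tetracycline-induced HEK293 TREx D1 cells, force-coupled to calcium signalling, were dye-loaded with a no-wash calcium kit. Compound was pin-added after a 10 s baseline. Fluorescence was read kinetically at 1 cycle/s for 180 s, with calcium rises flagged as agonism.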
D1 potentiator: potentiators of human D1 dopamine receptor. P21728. HEK293 TREx D1 cells, calcium flux, dopamine EC20 potentiation. potentiation, % at 10 µM. actives 0.036% (n = 360,000). AID 504651; in the data active = potentiation above about 30%; also: 0% is about no effect
TRHR enhancer: allosterically enhances the human TRH receptor. P34981. TRHR cells, fluo-8 calcium fluorescence, EC20 TRH enhancement. enhancement, % at 2 µM. actives 0.66% (n = 360,000). AID 493056; in the data active = enhancement above about 30%; also: 0% is about no effect
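TRHR-expressing cells loaded with fluo-8 calcium dye were read kinetically (ex 480/em 530) during compound addition, then stimulated with an EC20 of TRH (10 nM final). Enhancement of the Gq-mediated intracellular calcium response was scored.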
TRHR ag: activates the human TRH receptor. P34981. TRHR cells, calcium flux fluo-8, FDSS agonist mode. activation, % at 2 µM. actives 0.18% (n = 360,000). AID 493084; also: 0% is about no effect
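In this calcium-flux screen, cells bearing human TRHR are dye-loaded with fluo-8, baselined for 10 cycles, then exposed to library compounds; positive kinetic calcium responses during the agonist phase mark hits, with TRH as control.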
D1 antag: antagonists of human D1 dopamine receptor; activity change, negative = inhibition, % at 10 µM; P21728; actives 3.2% (n = 360,000); HEK293 TREx D1 cells, calcium flux, dopamine EC80; stronger effect = lower value; in the data active = activity change below about -30%; also: % is scaled to controls: 0 for no effect and ±100 for the full control effect
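Antagonism measured as reduced calcium response to an EC80 dopamine addition following 180 s compound pre-read; cells were inducible HEK293 Trex D1 plated overnight at 30 C, read kinetically at 1 cycle/sec.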
Active calls of the source: *. Rule as the data show it, unless noted: active = activation above about 30%; inactive = the rest.

`CC(=O)Nc1ccc2nc(CN3CCN(Cc4ccc(F)cc4)C(CCO)C3)ccc2c1` (stereo unspecified) gave D1 agonist 2.6, D1 potentiator 3.0, TRHR enhancer 35.6*, TRHR ag 0.1 and D1 antag -4.3.
For O=C(OCCOc1ccccc1)c1cccc(S(=O)(=O)N2CCOCC2)c1 the results were D1 agonist 0.7, D1 potentiator -6.7, TRHR enhancer -0.1, TRHR ag 2.6 and D1 antag 3.5.
Screening Cc1nc([N+](=O)[O-])cn1Cc1cccc([N+](=O)[O-])c1 returned D1 agonist 3.2, D1 potentiator -6.4, TRHR enhancer 1.8, TRHR ag 1.1 and D1 antag -31.3*.
For CCC(=O)NNC(=O)CCC(=O)Nc1ccccc1 the results were D1 agonist 3.7, D1 potentiator -5.5, TRHR enhancer -0.4, TRHR ag 0.0 and D1 antag -11.1.
Screening CC(C)(C)n1nnnc1C(c1cccnc1)N(Cc1ccccc1)Cc1ccco1 (stereo unspecified) returned D1 agonist 2.5, D1 potentiator -4.5, TRHR enhancer 10.1, TRHR ag -1.0 and D1 antag -10.1.
Screening CC(=O)N1N=C(c2ccc(C)cc2)CC1c1ccco1 (stereo unspecified) returned D1 agonist -2.7, D1 potentiator -1.4, TRHR enhancer -2.6 and TRHR ag -1.2.
Screening COc1cc(/C=C/C(O)=C/C(=O)/C=C/c2ccc(O)cc2)ccc1O returned D1 agonist 350.5*, D1 potentiator -4.6, TRHR enhancer 2.6, TRHR ag 104.4* and D1 antag -20.6.
CCN(C(=O)CN1c2ccccc2CC1C)c1c(N)n(Cc2ccccc2)c(=O)[nH]c1=O (stereo unspecified) was read as D1 agonist 2.0, D1 potentiator 45.5*, TRHR enhancer 1.4, TRHR ag 0.4 and D1 antag -0.6.
COc1nsnc1N1CCOCC1 was read as D1 agonist 0.9, D1 potentiator 3.2, TRHR enhancer -1.7, TRHR ag -1.8 and D1 antag 9.8.
Screening COc1cccc(/C=N/NC(=O)CNC(=O)c2ccncc2)c1O returned D1 agonist 2.2, D1 potentiator 0.0, TRHR enhancer 14.1, TRHR ag 0.7 and D1 antag -41.3*.
COc1ccc(Cl)cc1S(=O)(=O)N1CCC(C(=O)NCc2ccccn2)CC1 was read as D1 agonist 2.4, D1 potentiator 0.7, TRHR enhancer -5.1, TRHR ag -0.5 and D1 antag 2.8.
CC(NS(=O)(=O)OCC(Cl)(Cl)Cl)c1ccc(Br)cc1 (stereo unspecified) was read as D1 agonist 6.4, D1 potentiator -4.0, TRHR enhancer -3.9, TRHR ag 0.5 and D1 antag 4.0.
CC1(C)CC(=O)c2sc(NS(=O)(=O)c3ccccc3)nc2C1 was read as D1 agonist -0.8, D1 potentiator 5.0, TRHR enhancer 21.5, TRHR ag 0.4 and D1 antag -37.5*.
CCCCn1c(NC(=O)c2ccccc2)c(C#N)c2nc3ccccc3nc21 was read as D1 agonist 34.7*, D1 potentiator -0.7, TRHR enhancer -11.3, TRHR ag 10.5 and D1 antag -3.8.
`CC(C)(c1ccccc1)c1ccc(OCC(O)CN2CCCC2)cc1` (stereo unspecified) gave D1 agonist 25.2, D1 potentiator -6.8, TRHR enhancer 2.3, TRHR ag 3.2 and D1 antag -24.4.
Screening CCN(c1ccc(C)cc1C)S(=O)(=O)c1nnc(NC(=O)c2ccccc2OC)s1 returned D1 agonist -1.7, D1 potentiator -0.7, TRHR enhancer 3.3, TRHR ag -0.3 and D1 antag -24.4.
Screening CC(C)CCNC(=O)c1csc2c1CCCCC2 returned D1 agonist 6.6, D1 potentiator -9.8, TRHR enhancer -1.5, TRHR ag -4.8 and D1 antag -17.1.
For COc1ccc(N2CCN(c3nc4cc(C)ccc4cc3C=O)CC2)cc1 the results were D1 agonist 0.3, D1 potentiator -0.6, TRHR enhancer -0.9, TRHR ag -0.2 and D1 antag -1.5.
For O=[N+]([O-])c1ccc(-c2cn3nc(-c4ccccc4)c(-c4ccccc4)nc3n2)cc1 the results were D1 agonist 10.3, D1 potentiator 0.7, TRHR enhancer 2.2, TRHR ag 3.7 and D1 antag -18.9.
Screening COc1ccc(CNC(=O)CCn2c(=O)c3cccn3c3ccc(F)cc32)cc1OC returned D1 agonist 19.6, D1 potentiator -3.7, TRHR enhancer 8.1, TRHR ag -0.2 and D1 antag -43.0*.
`CCN1c2ccccc2-c2nc(SCC(=O)Nc3cc(OC)cc(OC)c3)ncc2S1(=O)=O` gave D1 agonist -0.3, D1 potentiator -0.5, TRHR enhancer -0.6, TRHR ag 0.3 and D1 antag 5.8.
Screening Cn1cnc([N+](=O)[O-])c1Oc1ccccc1 returned D1 agonist 0.2, D1 potentiator -2.4, TRHR enhancer 5.1, TRHR ag 0.2 and D1 antag 4.6.
For Cc1cccc(-c2nc3c4ccccc4nc(N4CCN(c5ccccc5F)CC4)n3n2)c1 the results were D1 agonist 0.9, D1 potentiator -6.7, TRHR enhancer -3.1, TRHR ag 0.1 and D1 antag -11.8.
Cn1c(SCC(=O)Nc2ccccc2F)nc2c([nH]c3ccccc32)c1=O was read as D1 agonist 0.4, D1 potentiator -3.1, TRHR enhancer -6.8, TRHR ag -0.3 and D1 antag 2.7.
Screening CC(=O)NC12CC3CC(C1)CC(C(=O)N1CCN(S(=O)(=O)c4ccc(Cl)s4)CC1)(C3)C2 returned D1 agonist 4.9, D1 potentiator -4.6, TRHR enhancer -5.7, TRHR ag 0.3 and D1 antag -6.8.
For Cn1cnc(S(=O)(=O)N2CCN(c3cccc(C(F)(F)F)c3)CC2)c1 the results were D1 agonist 10.1, D1 potentiator -5.5, TRHR enhancer -0.3, TRHR ag 0.0 and D1 antag -32.1*.
Screening C#CCOCCOCCOCCNc1nc(N2CCN(C(=O)CCCCCCCCCCNC(=O)Cn3cc(CCCCCN)nn3)CC2)nc(N2CCN(C(=O)CCCCCCCCCCNC(=O)[C@@H](CCC(=O)O)n3cc(CCCCCN)nn3)CC2)n1 returned D1 agonist 39.0*, D1 potentiator -9.1, TRHR enhancer 3.1, TRHR ag 0.3 and D1 antag 0.0.
Screening Clc1cccc(/C=N/Nc2ncnc3ccccc23)c1 returned D1 agonist -0.6, D1 potentiator 1.4, TRHR enhancer 31.0*, TRHR ag -0.2 and D1 antag 4.4.
COc1ccccc1NC(=O)CSc1nc(-c2ccc(C(C)(C)C)cc2)c(C#N)c(=O)[nH]1 was read as D1 agonist 6.7, D1 potentiator 3.4, TRHR enhancer 0.0, TRHR ag -0.3 and D1 antag 2.4.
For COc1ccccc1OCCNC(=O)c1ccc(C)c(S(=O)(=O)N2CCOCC2)c1 the results were D1 agonist 30.2*, D1 potentiator -7.4, TRHR enhancer 12.6, TRHR ag -0.1 and D1 antag -5.6.
